Results filed as inconclusive are left out. The source made the active and inactive calls. Unless noted, the call rests on the fitted dose curve; in most records, active means well fitted curve in the direction sought with a large enough effect in the repeat runs; inconclusive means weak or mixed curves; inactive means no such curve, though single readings can be large; an effect the other way counts as inactive or inconclusive.
Key:
[1] = biological target: Estrogen receptor beta (Homo sapiens) (UniProt Q92731); assay: qHTS assay to identify small molecule agonists of the estrogen receptor beta (ER-beta) signaling pathway (AID 1259377; active means well fitted activation curve with a large enough effect in the signal ratio in the repeat runs, not every such curve was filed as active; the % refers to the signal ratio)
Sequence of Estrogen receptor beta (Homo sapiens) (Q92731 whole entry, looked up): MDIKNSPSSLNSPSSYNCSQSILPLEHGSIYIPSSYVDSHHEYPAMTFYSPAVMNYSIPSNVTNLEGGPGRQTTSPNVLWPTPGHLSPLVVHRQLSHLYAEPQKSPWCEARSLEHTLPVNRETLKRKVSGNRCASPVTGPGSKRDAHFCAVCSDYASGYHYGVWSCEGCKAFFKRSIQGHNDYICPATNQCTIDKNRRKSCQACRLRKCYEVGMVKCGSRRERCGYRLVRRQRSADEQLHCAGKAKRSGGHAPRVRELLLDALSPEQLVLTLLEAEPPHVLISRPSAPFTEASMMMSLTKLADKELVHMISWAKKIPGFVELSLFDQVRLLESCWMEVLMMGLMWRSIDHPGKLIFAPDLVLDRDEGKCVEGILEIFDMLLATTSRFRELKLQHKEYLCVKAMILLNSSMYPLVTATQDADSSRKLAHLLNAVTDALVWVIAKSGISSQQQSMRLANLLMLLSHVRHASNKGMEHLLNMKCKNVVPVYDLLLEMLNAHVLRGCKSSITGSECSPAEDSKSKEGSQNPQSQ
How it was run: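 Measured by fluorescence intensity from a B/G FRET beta-lactamase substrate (2 h, room temperature) in ER-beta-UAS-bla HEK293T cells treated with DMSO-dissolved compounds for 16 hr at 37C and 5% CO2.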

[2] = biological target: Estrogen receptor beta (Homo sapiens) (UniProt Q92731); assay: qHTS assay to identify small molecule antagonists of the estrogen receptor beta (ER-beta) signaling pathway (AID 1259378; active means well fitted inhibition curve with a large enough effect in the signal ratio in the repeat runs, not every such curve was filed as active; the % refers to the signal ratio)
How it was run: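 Antagonist mode: compounds added to beta-lactamase reporter HEK293T ER-beta-UAS cells stimulated with E2 (1nM final), 16 hr at 37C. LiveBLAzer B/G FRET substrate, 2 hours room temperature, fluorescence read-out.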

[3] = qHTS assay to identify small molecule agonists of the androgen receptor (AR) signaling pathway in the presence of an antagonist - cell viability counter screen (AID 1259379);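 further: MDA-kb2 human breast cancer cells carrying an MMTV luciferase reporter; series mostly up to about 92 µM; nearly all actives have a fitted effect of over 25% in size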
How it was run: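 MDA-kb2 human breast carcinoma cells (stable MMTV-luciferase, AR/GR responsive) were seeded 3,000 cells/well, pre-incubated 5 hr at 37C without CO2, then given 3.0uM nilutamide and compounds at 15 concentrations for 16 hr. Viability was read by CellTiter-Fluor fluorescence.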

[4] = qHTS assay to identify small molecule agonists of the estrogen receptor beta (ER-beta) signaling pathway - cell viability counter screen (AID 1259380); further: nearly all actives have a fitted effect of over 30% in size
How it was run: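 ER-beta-UAS-bla HEK293T cells in medium with 2% charcoal-stripped FBS were preincubated 6 hr at 37C, dosed with compound in DMSO for 16 hr, then after the bla read, CellTiter-Glo was added for 30 min at room temperature; luminescence recorded.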

[5] = qHTS assay to identify small molecule antagonists of the estrogen receptor beta (ER-beta) signaling pathway - cell viability counter screen (AID 1259382);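 further: HEK293T cells carrying ER-beta-UAS-bla reporter stimulated with estradiol; series mostly up to about 92 µM; nearly all actives have a fitted effect of over 55% in size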
How it was run: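 ER-beta-UAS-bla HEK293T cells (2,000/well, 2% charcoal-stripped FBS) were pre-incubated 6 hr at 37C, then given compound plus 1nM final 17-beta-estradiol for 16 hr. Viability was read in the same wells by CellTiter-Glo luminescence after 30 min at room temperature.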

[6] = biological target: Estrogen receptor (Homo sapiens) (UniProt P03372); assay: qHTS assay to identify small molecule agonists of the estrogen receptor alpha (ER-alpha) signaling pathway in the presence of an antagonist (AID 1259383; calls by dose curve; further: top concentration of the series differs between compounds; nearly all actives have a fitted effect of over 15% in size)
Sequence of Estrogen receptor (Homo sapiens) (P03372 whole entry, looked up): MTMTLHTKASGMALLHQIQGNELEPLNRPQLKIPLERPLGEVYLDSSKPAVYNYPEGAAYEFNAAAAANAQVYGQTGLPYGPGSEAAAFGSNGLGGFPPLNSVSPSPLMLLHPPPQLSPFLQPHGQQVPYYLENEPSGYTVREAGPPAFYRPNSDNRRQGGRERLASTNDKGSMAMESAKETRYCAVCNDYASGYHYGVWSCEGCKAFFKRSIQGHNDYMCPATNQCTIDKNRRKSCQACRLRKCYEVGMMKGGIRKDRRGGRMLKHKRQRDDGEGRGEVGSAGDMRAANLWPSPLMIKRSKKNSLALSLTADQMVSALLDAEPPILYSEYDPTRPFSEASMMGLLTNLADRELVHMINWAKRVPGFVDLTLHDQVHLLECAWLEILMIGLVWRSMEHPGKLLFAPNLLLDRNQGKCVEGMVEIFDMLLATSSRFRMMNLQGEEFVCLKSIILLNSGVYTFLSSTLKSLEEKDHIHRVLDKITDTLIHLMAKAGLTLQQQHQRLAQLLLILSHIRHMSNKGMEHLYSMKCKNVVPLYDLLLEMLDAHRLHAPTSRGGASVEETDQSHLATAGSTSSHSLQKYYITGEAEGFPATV
How it was run: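 VM7Luc4E2 cells (endogenous full-length ER-alpha, 4×ERE-luciferase) were precultured 5 days in phenol red-free medium with 10% charcoal-stripped FBS, given 10.0nM ICI-182,780 (final), then treated with compounds at 15 concentrations for 22hr at 37C; luminescence read with ONE-Glo.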

[7] = qHTS assay to identify small molecule agonists or antagonists of the thyroid stimulating hormone receptor (TSHR) signaling pathway - wild type cell line counter screen (AID 1259384; calls by dose curve)
How it was run: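 Counter screen in untransfected Hek293: compounds (15-point titration, triplicate) plus phosphodiesterase inhibitor Ro20-1724 added after 18 h plating; 30 min RT. Intracellular cAMP via competitive d2/cryptate immunoassay, 1 h incubation.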

[8] = qHTS assay to identify small molecule agonists of the estrogen receptor alpha (ER-alpha) signaling pathway in the presence of an antagonist - cell viability counter screen (AID 1259386);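 further: series mostly up to about 92 µM; cells exposed to compounds for 22 h at 37 °C before the viability read; nearly all actives have a fitted effect of over 30% in size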
How it was run: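 VM7Luc4E2 cells (endogenous full-length ER-alpha, 4×ERE-luciferase) were held 5 days in phenol red-free medium with 10% charcoal-stripped FBS, plated, then given 10.0nM ICI-182,780 and compounds at 15 concentrations for 22hr at 37C; viability read by CellTiter-Fluor fluorescence.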

[9] = biological target: Progesterone receptor (Homo sapiens) (UniProt P06401); assay: qHTS assay to identify small molecule agonists of the progesterone receptor (PR) signaling pathway (AID 1346784; calls by dose curve; further: nearly all actives have a fitted effect of over 30% in size)
Sequence of Progesterone receptor (Homo sapiens) (P06401 whole entry, looked up): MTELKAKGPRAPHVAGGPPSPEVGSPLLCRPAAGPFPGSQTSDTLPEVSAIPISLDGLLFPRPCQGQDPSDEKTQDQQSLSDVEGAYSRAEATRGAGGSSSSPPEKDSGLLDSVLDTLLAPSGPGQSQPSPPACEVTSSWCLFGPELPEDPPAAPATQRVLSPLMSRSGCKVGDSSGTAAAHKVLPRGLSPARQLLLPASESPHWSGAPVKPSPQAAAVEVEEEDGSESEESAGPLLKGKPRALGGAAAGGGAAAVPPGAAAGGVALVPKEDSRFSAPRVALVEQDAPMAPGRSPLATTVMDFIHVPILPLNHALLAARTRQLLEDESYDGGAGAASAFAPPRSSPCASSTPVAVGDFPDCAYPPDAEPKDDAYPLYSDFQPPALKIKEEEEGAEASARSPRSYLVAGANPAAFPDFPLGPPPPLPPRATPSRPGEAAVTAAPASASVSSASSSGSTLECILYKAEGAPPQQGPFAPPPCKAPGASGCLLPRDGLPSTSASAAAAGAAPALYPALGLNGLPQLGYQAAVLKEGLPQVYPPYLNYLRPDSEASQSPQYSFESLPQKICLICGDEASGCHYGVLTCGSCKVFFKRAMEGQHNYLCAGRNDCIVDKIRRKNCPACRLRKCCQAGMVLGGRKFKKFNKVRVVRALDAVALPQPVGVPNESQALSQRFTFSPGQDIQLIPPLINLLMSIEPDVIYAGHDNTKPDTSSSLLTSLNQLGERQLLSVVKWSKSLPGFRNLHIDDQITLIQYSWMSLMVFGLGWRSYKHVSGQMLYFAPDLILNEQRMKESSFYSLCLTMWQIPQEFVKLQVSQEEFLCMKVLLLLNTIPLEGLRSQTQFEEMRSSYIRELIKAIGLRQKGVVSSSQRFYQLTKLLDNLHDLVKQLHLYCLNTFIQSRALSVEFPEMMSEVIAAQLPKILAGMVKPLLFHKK
How it was run: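 The screen uses PR-UAS-bla HEK 293T cells in charcoal-stripped serum (2%). Compounds are applied for 16 hr at 37C after a 6 hr pre-incubation, and reporter activity is detected with a FRET beta-lactamase substrate after 2 hr at room temperature.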

[10] = biological target: Progesterone receptor (Homo sapiens) (UniProt P06401); assay: qHTS assay to identify small molecule antagonists of the progesterone receptor (PR) signaling pathway (AID 1346795; active means well fitted inhibition curve with a large enough effect in the signal ratio in the repeat runs, not every such curve was filed as active; the % refers to the signal ratio)
How it was run: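 After 6 hr plating at 37C in 2% stripped-serum medium, PR-UAS-bla HEK293T cells got compounds, then 1 nM R5020. Sixteen hours later, LiveBLAzer substrate was applied for 2 hr at room temperature and fluorescence was recorded.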

[11] = qHTS assay to identify small molecule antagonists of the progesterone receptor (PR) signaling pathway - cell viability counter screen (AID 1346798); further: series mostly up to about 92 µM; nearly all actives have a fitted effect of over 50% in size
How it was run: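 Viability was determined by ATP-based luminescence (CellTiter-Glo) in PR-UAS-bla HEK293T cells cultured in 2% charcoal-stripped serum and incubated 16 hr with compounds under R5020 stimulation.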

[12] = qHTS assay to identify small molecule agonists of the progesterone receptor (PR) signaling pathway - cell viability counter screen (AID 1346799; calls by dose curve; further: nearly all actives have a fitted effect of over 45% in size)
How it was run: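 Viability was scored by ATP luminescence (CellTiter-Glo, 30 min, room temperature) in the same wells used for the reporter readout, after 16 hr compound exposure of PR-UAS-bla HEK293T cells.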

[13] = qHTS assay to identify small molecule antagonists of the TGF-beta/Smad signaling pathway - cell viability counter screen (AID 1346824); further: nearly all actives have a fitted effect of over 50% in size
How it was run: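 Cytotoxicity counter-screen run in the same wells as the beta-lactamase Smad reporter read: CellTiter-Glo luminescence after 30 min at room temperature. HEK 293T SBE-bla cells had 5 hr compound exposure at 37 C with TGF-beta1 (0.25 ng/mL stock).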

[14] = qHTS assay to identify small molecule agonists of the TGF-beta/Smad signaling pathway - cell viability counter screen (AID 1346829); further: top concentration of the series differs between compounds; nearly all actives have a fitted effect of over 45% in size
How it was run: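 Here the cytotoxicity of library compounds is measured in SBE-bla HEK 293T cells treated for 5 hr, using CellTiter-Glo added to wells already read for the beta-lactamase reporter.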

[15] = qHTS assay to identify small molecule agonists of the TGF-beta/Smad signaling pathway (AID 1346859; active means well fitted activation curve with a large enough effect in the signal ratio in the repeat runs, not every such curve was filed as active; the % refers to the signal ratio; further: series mostly up to about 77 µM)
How it was run: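 Dual-wavelength fluorescence (460/530 nm emission) quantified beta-lactamase expression under the Smad binding element in HEK 293T cells following 5 hr compound treatment at 37 C.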

[16] = biological target: Thyrotropin-releasing hormone receptor (Homo sapiens) (UniProt P34981); assay: qHTS assay to identify small molecule agonists of the thyrotropin-releasing hormone receptor (TRHR) signaling pathway (AID 1346891; calls by dose curve; further: series mostly up to about 58 µM)
Sequence of Thyrotropin-releasing hormone receptor (Homo sapiens) (P34981 whole entry, looked up): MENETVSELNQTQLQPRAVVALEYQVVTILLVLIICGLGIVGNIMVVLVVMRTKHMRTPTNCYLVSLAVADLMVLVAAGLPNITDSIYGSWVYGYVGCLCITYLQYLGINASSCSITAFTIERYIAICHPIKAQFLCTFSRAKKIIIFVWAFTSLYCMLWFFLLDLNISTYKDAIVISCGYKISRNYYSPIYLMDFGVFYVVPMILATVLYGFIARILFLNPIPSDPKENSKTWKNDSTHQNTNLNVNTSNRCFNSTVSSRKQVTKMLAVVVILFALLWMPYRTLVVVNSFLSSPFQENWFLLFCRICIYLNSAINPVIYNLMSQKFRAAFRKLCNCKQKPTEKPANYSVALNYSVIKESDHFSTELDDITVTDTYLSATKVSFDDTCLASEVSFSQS
How it was run: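 Kinetic fluorescence (3 min, 1 s intervals) reported intracellular calcium after compound transfer onto TRHR-Hek293 cells pre-loaded with dye for 2 h at 37 °C.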

[17] = Human pregnane X receptor (PXR) small molecule agonists, qHTS cell viability counter screen (AID 1346977); further: nearly all actives have a fitted effect of over 50% in size
How it was run: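 HepG2 cells stably carrying the PXR-Luc reporter are cultured with 5% charcoal-stripped FBS and treated with compounds for 24hr. CellTiter-Fluor is added at 23hr and fluorescence is read after 1hr.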

[18] = biological target: Thyrotropin receptor (Homo sapiens) (UniProt P16473); assay: qHTS assay to identify small molecule antagonists of the thyroid stimulating hormone receptor (TSHR) signaling pathway (AID 1259385; calls by dose curve; further: nearly all actives have a fitted effect of over 20% in size)
Sequence of Thyrotropin receptor (Homo sapiens) (P16473 whole entry, looked up): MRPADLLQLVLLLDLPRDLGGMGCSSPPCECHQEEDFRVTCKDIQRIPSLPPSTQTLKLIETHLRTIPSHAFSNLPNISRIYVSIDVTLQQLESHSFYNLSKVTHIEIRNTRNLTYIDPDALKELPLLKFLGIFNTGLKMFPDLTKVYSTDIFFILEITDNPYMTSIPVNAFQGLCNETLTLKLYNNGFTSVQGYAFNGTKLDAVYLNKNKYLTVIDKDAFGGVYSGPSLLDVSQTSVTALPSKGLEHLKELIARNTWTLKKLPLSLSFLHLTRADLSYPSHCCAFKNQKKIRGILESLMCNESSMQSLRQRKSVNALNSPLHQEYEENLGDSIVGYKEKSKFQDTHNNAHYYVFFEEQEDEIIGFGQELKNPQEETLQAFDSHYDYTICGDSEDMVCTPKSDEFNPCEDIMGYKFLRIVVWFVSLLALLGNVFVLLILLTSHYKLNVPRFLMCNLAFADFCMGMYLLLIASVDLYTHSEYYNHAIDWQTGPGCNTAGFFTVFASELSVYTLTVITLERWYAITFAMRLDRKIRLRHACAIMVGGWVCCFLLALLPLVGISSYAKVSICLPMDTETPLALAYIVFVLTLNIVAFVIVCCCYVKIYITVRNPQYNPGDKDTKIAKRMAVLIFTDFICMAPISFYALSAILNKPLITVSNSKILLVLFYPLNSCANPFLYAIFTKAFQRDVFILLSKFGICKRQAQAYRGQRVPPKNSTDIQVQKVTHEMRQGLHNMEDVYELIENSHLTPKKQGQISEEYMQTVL
How it was run: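 Antagonist mode: compound-treated TSHR-expressing HEK293 cells were stimulated with 1.5 ng/mL TSH (final) in presence of Ro20-1724 for 30 min at RT. HTRF cAMP detection after 1 h; each compound tested at 15 concentrations, triplicate.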

[19] = biological target: Thyrotropin-releasing hormone receptor (Homo sapiens) (UniProt P34981); assay: qHTS assay to identify small molecule antagonists of the thyrotropin-releasing hormone receptor (TRHR) signaling pathway (AID 1346877; active means well fitted inhibition curve with a large enough effect in the repeat runs, not every such curve was filed as active; further: series mostly up to about 51 µM)
How it was run: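 TRHR-expressing HEK293 cells were seeded, cultured 18 h at 37 °C, then loaded with calcium dye for 2 h. Compounds were pre-incubated 5 min at room temperature before 1 nM TRH (final) was added, and kinetic fluorescence was recorded for 3 min.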

Measured: Potency

CCCCCC(=O)OCCc1ccccc1
not listed: [18] | [19]
inactive: all other assays above

CC(C)(N)C#N
not listed: [8] | [16]
inactive: all other assays above

CN(C)CCCCCCN(C)C
not listed: [6] | [16]
inactive: all other assays above

CCCCc1ccc2c(n1)[C@@H](c1ccc(OC)cc1C[C@H](C)C(=O)O)[C@H](C(=O)O)[C@H]2c1ccc2c(c1)OCO2
not listed: [10] | [11] | [16] | [19]
inactive: all other assays above

C=CCCC(=O)O
not listed: [16] | [19]
inactive: all other assays above

C=COC(=O)C(C)(CC)CCC(C)C (stereo unspecified)
not listed: [7] | [13] | [18] | [19]
inactive: all other assays above

CN1CCC(=C2c3ccccc3CCc3cccnc32)CC1
not listed: [8] | [15] | [17]
inactive: all other assays above

O=CN(CCO)CCO
not listed: [6] | [17]
inactive: all other assays above

CCNS(=O)(=O)c1ccc(C)cc1
not listed: [7] | [10] | [16] | [18]
inactive: all other assays above

NC(=O)Cc1cccc2ccccc12
not listed: [6] | [17]
inactive: all other assays above

C1CCC2=NCCCN2CC1
not listed: [6] | [16] | [17] | [19]
inactive: all other assays above

Nc1ccncc1N
not listed: [6] | [16]
inactive: all other assays above

CCC(=O)OCc1ccccc1
not listed: [6] | [9]
inactive: all other assays above

CC(C)(CCC(=O)O)C(=O)O
not listed: [5] | [7] | [16] | [18]
inactive: all other assays above

CCC(C)(CN(C)C)OC(=O)c1ccccc1 (stereo unspecified)
not listed: [6] | [7] | [16] | [18] | [19]
inactive: all other assays above

O=C1NC(=O)C2CC=CCC12 (stereo unspecified)
not listed: [6] | [10] | [11] | [14] | [16] | [18]
inactive: all other assays above

c1ccc2sc(SN3CCOCC3)nc2c1
not listed: [6] | [9] | [13] | [19]
inactive: all other assays above

O=C(c1ccccc1)C1(O)CCCCC1
not listed: [6] | [10] | [16]
inactive: all other assays above

CC(C)C(=O)OC(=O)C(C)C
not listed: [5] | [6] | [13] | [17]
inactive: all other assays above

CCOc1ccccc1OCC
not listed: [6] | [16] | [18] | [19]
inactive: all other assays above

C[C@@H]1CCC[C@H](C)N1
not listed: [6] | [11] | [16] | [17] | [19]
inactive: all other assays above

CCN[C@H]1C[C@H](C)S(=O)(=O)c2sc(S(N)(=O)=O)cc21
not listed: [5] | [16] | [18]
inactive: all other assays above

COc1cc(C(=O)OC(COCCC(C)C)CN2CCOCC2)cc(OC)c1OC (stereo unspecified)
not listed: [5] | [19]
inactive: all other assays above

CCCCCCCCCCCCSC
not listed: [6] | [11]
inactive: all other assays above

O=[N+]([O-])c1ccc(/C=N\O)o1
not listed: [5] | [9] | [17] | [19]
inactive: all other assays above

COc1c(N2CCNC(C)C2)c(F)cc2c(=O)c(C(=O)O)cn(C3CC3)c12 (stereo unspecified)
not listed: [6] | [7] | [16] | [18]
inactive: all other assays above

O=C(CO)[C@@H](O)[C@H](O)[C@H](O)CO
not listed: [5] | [9]
inactive: all other assays above

From PubChem BioAssay (Tox21)
